Assay results taken from the supplement of paper PMC13380429.
A number with no mark means an inactive call.

Test system: Vero E6 infected with SARS-CoV-2
Experiment: inhibition of SARS-CoV-2 cytopathic effect; higher = more antiviral protection, active = above 15
Details: 48 h

Row | Structure (SMILES) | inhibition of SARS-CoV-2 cytopathic effect (1 nM) | inhibition of SARS-CoV-2 cytopathic effect (8.33 nM) | inhibition of SARS-CoV-2 cytopathic effect (100 nM) | inhibition of SARS-CoV-2 cytopathic effect (833.33 nM) | inhibition of SARS-CoV-2 cytopathic effect (10000 nM)
1 | Brc1ccc(NC2C3CC4CC(C3)CC2C4)cc1 (stereo not given) [bromantan] | -1.24% | -0.71% | -0.8% | 0.76% | 1.67%
2 | Cc1ncc(NC(=O)c2ccc(CN3CCN(C)CC3)c(C(F)(F)F)c2)cc1Nc1nccc(-c2cccnc2)n1 [flumatinib] | 2.56% | -0.34% | 1.46% | 3.69% | 66.1% (active)
3 | CNC(=O)c1cc(Oc2ccc(NC(=O)Nc3ccc(Cl)c(C(F)(F)F)c3)c(F)c2)ccn1 [regorafenib] | 2.3% | 3.25% | 1.21% | -1.69% | 2.67%
4 | CCCCS(=O)(=O)N[C@@H](Cc1ccc(OCCCCC2CCNCC2)cc1)C(=O)O [tirofiban] | 1.63% | 1.13% | 0.55% | 0.26% | 2.44%
5 | CN(C)CCc1ccc(O)cc1 [hordenine] | 0.04% | -0.27% | 0.47% | -2.27% | -0.68%
6 | COc1ccc(OC)c2c(=S)c3ccccc3[nH]c12 | 2.65% | 4.64% | 1.38% | 1.44% | 2.75%
7 | CO[C@H]1/C=C/O[C@@]2(C)Oc3c(C)c(O)c4c(O)c(c(/C=N/N=C/N5CCCCC5)c(O)c4c3C2=O)NC(=O)/C(C)=C\C=C\[C@H](C)[C@H](O)[C@@H](C)[C@@H](O)[C@@H](C)[C@H](OC(C)=O)[C@@H]1C | 5.27% | 5.73% | 6.01% | 4.61% | 3.27%
8 | NS(=O)(=O)NCCNc1nonc1/C(=N/O)Nc1ccc(F)c(Br)c1 | -1.72% | -0.99% | -3.11% | 3.1% | -1.01%
9 | Cc1c(C2CCN(CCc3ccccc3)CC2)noc1-c1ccc(Cl)cc1 | -1.74% | 5.24% | 6.13% | 4.32% | -5.7%
10 | Cc1ccc(Cl)c(Nc2ccccc2C(=O)O)c1Cl [meclofenamic-acid] | -0.6% | 1.04% | -1.96% | 0.39% | -1.58%
